Reference: PubChem BioAssay AID1508600 (Functional Genomics Laboratory (NCATS/FGL), 2020)
Among all 53,000 sequences or so, about 3,700 (7%) were called active.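 Rule for the calls: active = gene knockdowns whose robust z-score for IL-1 alpha signal is at least 2 or at most -2, so actives lie on both sides; inactive = the rest.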 This excerpt belongs to a sample that is enriched for actives.

Assay: Components of the Cytosolic LPS Sensing Pathway: Gene Identification via Genome-wide siRNA Screen;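 note: robust z of the log signal after scaling to non-targeting control siRNA wells of the plate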
Details: RAW264.7 macrophages, IL-1a HTRF, actives lie on both sides, screened at 100 nM (by protocol), cells primed 5 h with Pam3CSK4 first
Outline: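 Supernatant IL-1a by HTRF from RAW264.7 cells primed with Pam3CSK4 (5 hours) and transfected with LipidA (24 hour) after 48h siRNA knockdown at 100 nM; cell viability checked with CellTiter-Glo.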

Row | Sequence | z-score
1 | GGAGAAAGGAUUAUAGAUGTT against Klk7 | 0.202 (inactive)
2 | GGAGUUCAGCAACCUGUUGTT against Tmem97 | -2.08 (active)
3 | GCAGAUGCUAACAUAUCCATT against Trim32 | -0.902 (inactive)
4 | GGGAGAUGUAUGCUUGCUCTT against Evi2a | 0.934 (inactive)
5 | GGAGGAAAAGGCAAUCGUUTT against Mtg2 | 0.359 (inactive)
6 | GGCUUCUUUUUAAAAGUAGTT against Pcid2 | -1.28 (inactive)
7 | GGUAUUUUUGCAUUUGUCCTT against Pip4p2 | 1.32 (inactive)
8 | GCUACGGAUGCUUUUCAAATT against Ube2i | -0.351 (inactive)
9 | GGACAGAGCCUAGAAAACUTT against Mpdu1 | -1.15 (inactive)
10 | GGUUAGCUUCUUAAAACCATT against Adcy10 | -0.605 (inactive)
11 | CGUGGUCAUCUGGUAUGAGTT against Zfp653 | 2.53 (active)
12 | GGCCUACAUACUCCUGAAGTT against Ttc21a | -1.28 (inactive)
13 | GGUGCAAGUGCAGUUUCAATT against Fxyd6 | 2.38 (active)
14 | GGCCCAUUCAGAUCAUCCATT against Vmn1r65 | -0.197 (inactive)
15 | GGAGAAAAGCAAUAAUGAATT against Klf12 | -1.07 (inactive)
16 | GGAGCCAGUCCAAAUUGCATT against Il13ra1 | 0.561 (inactive)
17 | GGCUCAGUACUUUCUAAAATT against Vmn1r72 | -0.637 (inactive)
18 | GGGCUGACCAGUUUGAGUATT against Polr2h | -2.7 (active)
19 | GGAGAAGAGUUAUUGGAUATT against Dnajb4 | 0.901 (inactive)
20 | GGCACUUCACAGACUUAGUTT against Selp | -0.682 (inactive)
21 | GGAGCAUUUUCCAGUUGAGTT against Mrps35 | 2.41 (active)
22 | GCUGAUGGUAAAUUCACAGTT against Serpinb3c | -1.01 (inactive)

Row | Sequence | z-score
23 | CCCUGUUAAGGAAUGCAAATT against Chil1 | 0.367 (inactive)
24 | GGAAGACUUCGUGUUGACATT against Proz | 0.223 (inactive)
25 | GCACGGUAUCUCGAAGUCGTT against Spata18 | -0.785 (inactive)
26 | GCGAUUACUACUUGAAACUTT against Fa2h | -0.384 (inactive)
27 | GCACCUGAUUAAGUUGCAUTT against Med15 | -2.11 (active)
28 | GCCUAAGCCUACCAAACGATT against Ints3 | 0.0965 (inactive)
29 | CGCCGCAGUAUUAAUGGCUTT against Nxph4 | 0.225 (inactive)
30 | GGACAGAUGAAGCUGCAUUTT against S100a4 | -0.422 (inactive)
31 | GGAACACAUUGGGUAUGCCTT against Sac3d1 | -0.575 (inactive)
32 | GCAUAUGGAGCAACUUGCUTT against Dsg1c | -1.17 (inactive)
33 | GGUGAACGACUCCAUGUAUTT against Nectin1 | -0.448 (inactive)
34 | CGUGUAAGUUUUGAUUCUATT against Calr | 0.815 (inactive)
35 | CGUGUACCAGCUACCUAAGTT against Phc2 | -1.31 (inactive)
36 | GAGGGCUCUACAGUUUUUATT against Atp5g3 | 0.952 (inactive)
37 | GGGUCAAUCAGAAGCUAGGTT against Creb3l4 | -0.573 (inactive)
38 | GGCACGAGGCAGAAUUUUATT against Kctd3 | 0.696 (inactive)
39 | GAGCCAUAUACCUCGUCCUTT against Mier2 | -0.531 (inactive)
40 | GGAAGUCUCUAUCCUGAACTT against Prss50 | -0.24 (inactive)
41 | GGAAGAGCUGCUGAAUUCATT against Mthfd2 | 0.052 (inactive)
42 | CGGCAAAAUUAGCUAUUCATT against Exosc4 | 0.489 (inactive)
43 | CGAUUUCCCAAGUUAUUACTT against Nxf1 | -2.26 (active)
44 | GGCUUUCUCCAAGCUAUAUTT against Tdgf1 | -1.83 (inactive)

Row | Sequence | z-score
45 | GGAGGAUCACCCAUCAAAUTT against Oxct1 | -0.083 (inactive)
46 | GGGAUUCAGAGUCAAGAUUTT against Thpo | -0.275 (inactive)
47 | CCUGCUAUGUAAUAUAGAUTT against Eef2k | 0.0542 (inactive)
48 | GGAGCAUAUACAACUCAGCTT against Dis3l | 0.1 (inactive)
49 | GGUUGAUGCCAUGAAGUCCTT against Acyp2 | -1.22 (inactive)
50 | GGGCAUAGAUUAGUCUUUATT against Ing2 | 1.01 (inactive)
51 | GCAGUCAUGGGUUCUUAAGTT against Gng3 | 0.109 (inactive)
52 | CGAAAUCUUUUCUAACCACTT against Drd4 | 6.59 (active)
53 | GGCCUCAUCUUGAAUAUUUTT against Hsd17b3 | -1 (inactive)
54 | GGAUUUGGCAACAGACUUUTT against Ryr2 | -0.391 (inactive)
55 | GGUAGUAGGAGUUUCCUACTT against 4933414I15Rik | 1.44 (inactive)
56 | GGGCUUUGCUGUCUAUGCATT against Dmwd | -0.617 (inactive)
57 | GCAUUAUACCUGUCAAGUUTT against Klk1b1 | 0.608 (inactive)
58 | GGAUUUUGAAGACAUCUGUTT against Tubgcp4 | 0.396 (inactive)
59 | GGAGACAGAAAGAGAAAAGTT against Pou3f2 | -0.578 (inactive)
60 | GGAUCCUAAUGAGGACAUUTT against Jchain | 2.75 (active)
61 | GGCCAAGAAGAGAAAAACATT against Ccne2 | -1.54 (inactive)
62 | CCAACUGUGAUCAGUGAGCTT against Shank3 | -0.387 (inactive)
63 | GGAGCUGGUGUUGAGUGAGTT against Slfnl1 | -1.81 (inactive)
64 | GGAAGAUGAGAAAAUUCCATT against Ccni | -0.44 (inactive)
65 | GGGAUACAAUGUAACAUACTT against L1cam | -0.0915 (inactive)
66 | CCAAACGAAGGAAGCUGACTT against Taf6l | -2.09 (active)

Row | Sequence | z-score
67 | UCGAUAGCCUCAAUCAGCATT against Zfp58 | -1.99 (inactive)
68 | GGCCAACAAGGAAAACAUCTT against Bcas2 | 1.33 (inactive)
69 | CCUUAGUAUGUAUGUGGUATT against Map10 | -2.65 (active)
70 | GGUGAUUUGAACUGUGAAATT against Tmem126a | -0.963 (inactive)
71 | GGAGUUCUUCACGCGUAACTT against G6pd2 | 0.599 (inactive)
72 | GGCUUGAUGAAGAGAAUAUTT against Oog4 | -1.45 (inactive)
73 | GCACAGGUGAGCUCUUUGATT against Nudt10 | -1.12 (inactive)
74 | GGAGAUCCGUUCAAGGGUUTT against Olfr557 | 0.73 (inactive)
75 | GACAAAACAAUUUCCUAUGTT against Olfr805 | -0.318 (inactive)
76 | GGGUAAACACCCAUUUAGCTT against Lbx2 | -0.156 (inactive)
77 | GGACACAAGGUCGCCAUCUTT against Tcf7l1 | -0.502 (inactive)
78 | GGAGCCUCUAGGAAACAAATT against Slc28a3 | 0.309 (inactive)
79 | GCCACGAACAUGAUGUACATT against Slco3a1 | 0.229 (inactive)
80 | GGAUUUUUGCACUCAGUAATT against Olfr1256 | 1.26 (inactive)
81 | GCGGUAUGGGAAGCUAAAGTT against Rhbdf1 | 0.617 (inactive)
82 | GCAGGUUCAUACGAUCCAGTT against Plekha3 | -0.7 (inactive)
83 | GCUCGAGAUCGAAACAUACTT against Tmed5 | -1.13 (inactive)
84 | GGAAAAGGAAACCCAGAGCTT against Tdg | -2.4 (active)
85 | GGAGAAGAUCACAAGAGGGTT against Slc35b1 | -0.736 (inactive)
86 | GGUUUGUUUGUUUUUUGGUTT against Ajuba | 2.96 (active)
87 | CCACGGUUAUGAUGACGACTT against Dyrk1b | 1.89 (inactive)
88 | GGAACAGCAGCUUCCCUAATT against 4930555G01Rik | -0.0144 (inactive)

Row | Sequence | z-score
89 | GGACUUCAACUUGAUGGAGTT against Add2 | 2.02 (active)
90 | GGGAUACCAUCUUUAUGGCTT against Vwa3b | -0.041 (inactive)
91 | GCUAGUCAUGCUACGGAAUTT against Aftph | 0.601 (inactive)
92 | GGAUGGAGAGAACUACUUATT against Gltpd2 | 0.999 (inactive)
93 | GGUGGCAAAGUGGUGAUCCTT against Fabp7 | 2.05 (active)
94 | GGCAAAGAUGAUGGAAAAATT against Srp68 | 0.307 (inactive)
95 | GGCCUUUCAUGAAAGCUCATT against Ublcp1 | -3.07 (active)
96 | GGAGGUAGGAGCCAUAAGATT against Pter | -0.58 (inactive)
97 | GGACCAGCUGAAGAUGGGATT against Pced1b | -1.1 (inactive)
98 | GGUCCAUGAUUGAAACACGTT against Srpr | 0.798 (inactive)
99 | GGUGGAAGAGGAGAGUGAATT against Ncl | -0.284 (inactive)
100 | GGUUCUAAAACUUAACAAGTT against Brf2 | 2.7 (active)
101 | GGUCAGAUUCCUGAAAUUATT against Vbp1 | -0.807 (inactive)
102 | GGGAUUCUGUCUGCACUGUTT against Olfr1145 | -2.51 (active)
103 | CCAAUAAAAGUGCACACCUTT against Actb | 2 (active)
104 | CCGUAUGUAACCAUCAAAGTT against Ncf1 | 0.281 (inactive)
105 | GGAGCAGUUGUGUUUAACATT against Psg17 | 0.596 (inactive)
106 | GGGUUUUGAGAUGUAAUGATT against Marchf8 | 0.0734 (inactive)
107 | GGAGAAAAAGAGAUAAGGUTT against Ppp2r2b | -0.893 (inactive)
108 | GGCAGCUGAAAGAAGAUCUTT against Dffa | 3.21 (active)
